Most compounds without a hit are left out; they make up all but 6.7% or so of the library.
C diff HTS = C. difficile growth inhibition; growth activity, negative = inhibition, % at 16 µg/mL (by protocol); 86,000 compounds, 0.25% hits; Clostridium difficile clinical isolate growth, OD600, 24 h; active compounds read low; AID 1259249;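 active means mean growth activity at or below -80% and every replicate also at or below -80%; inconclusive means mean at or below -80% but some replicate above -80%; inactive means mean growth activity above -80%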;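 further: 0% = DMSO wells and -100% = levofloxacin 16 µg/mL wells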
T cruzi growth-1 = inhibitors of T. cruzi proliferation | inhibition, % at 8.34 µM | T. cruzi beta-gal in NIH3T3, GalScreen luminescence, 90 h | AID 624255 | 77,000 compounds, 5.9% hits;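 active means mean inhibition above about 93%, with at least 55% of replicates each passing it, limit read from the data, passing the limit was not always enough; inconclusive means only one of those two conditions holds; inactive means neither condition holds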
Pf Dd2 growth = blocks growth of Plasmodium falciparum Dd2 parasites. P. falciparum Dd2 growth, SYBR Green, 72 h; active compounds read low. activity change, % at 10 µM. 94,000 compounds, 2.3% hits. AID 1159554; in the data active means activity change below about -80%; inconclusive means no clear call, values can overlap the other calls
T cruzi growth-2 = inhibitors of T. cruzi proliferation. shares compounds with T cruzi growth-1. T. cruzi beta-gal in NIH3T3, GalScreen luminescence, 90 h. inhibition, % at 8.35 µM. 5,600 compounds, 72% hits. AID 651739;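 active means mean replicate inhibition above about 95% and at least 55% of replicates individually reaching it, limit read from the data; inconclusive means only one of the two criteria is met; inactive means neither criterion is met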
T cruzi growth-3 = inhibitors of T. cruzi proliferation; shares compounds with T cruzi growth-1; T. cruzi beta-gal in NIH3T3, GalScreen luminescence, 90 h; AID 651740; inhibition, % at 2.09 µM; 5,600 compounds, 21% hits;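 active means mean inhibition above about 95%, with at least 55% of replicates also reaching it, limit read from the data; inconclusive means meets just one of the two conditions; inactive means meets neither condition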;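 further: plate controls were neutral control median for no effect and positive control median for full effect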
3T3 cytotox = kills mouse NIH/3T3 fibroblasts; cytotoxicity (signal decrease), % at 8.35 µM; AID 651742; shares compounds with T cruzi growth-1; 5,600 compounds, 14% hits; NIH/3T3 viability, CellTiter-Glo ATP luminescence, 90 h;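 active means mean signal decrease across replicates above about 35% based on untreated-well scatter, with enough replicates individually passing, limit read from the data; inconclusive means no rule stated though some were filed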;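 further: 0% = median of neutral control wells and 100% = median of positive control wells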
3T3 cytotox 2 = NIH/3T3 (mouse) viability loss; shares compounds with T cruzi growth-1; NIH/3T3 viability, CellTiter-Glo ATP luminescence, 90 h; inhibition, % at 24.9 µM; 5,600 compounds, 56% hits;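 active means mean loss of cell viability signal at or above a set limit, and enough replicates individually reaching it; inconclusive means meets only the mean limit or only the replicate share; inactive means meets neither condition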;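 further: 0% = median of neutral control wells and 100% = median of positive control wells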
* hit, by the source's call; ! = not active in a repeat.

How did N#C[C@H]1[C@H](c2ccc(-c3cncnc3)cc2)[C@@H](CO)N1C(=O)C1CCOCC1 do in these assays?
C diff HTS: -10; T cruzi growth-1: 33; Pf Dd2 growth: 39

What do the screens show for `COc1ccc(NC(=O)Nc2cccc3c2O[C@@H](CN(C)C)[C@H](C)CN([C@H](C)CO)C3=O)cc1`?
C diff HTS: 2; Pf Dd2 growth: 1

Results for O=C(Cc1ccccn1)NCC[C@H]1CC[C@H](NC(=O)CN2CCOCC2)[C@@H](CO)O1 ?
C diff HTS: 1; Pf Dd2 growth: -18

What do the screens show for `C[C@H]1CCCCO[C@H](CN(C)Cc2ccncc2)[C@@H](C)CN([C@@H](C)CO)C(=O)c2cc(N(C)C)ccc2O1`?
C diff HTS: 4; T cruzi growth-1: 15; Pf Dd2 growth: 15

Results for CN1CCN(C(=O)C[C@H]2CC[C@H]3[C@@H](COC[C@H](O)CN3C(=O)C3CC3)O2)CC1 ?
C diff HTS: -1; T cruzi growth-1: -23; Pf Dd2 growth: 2

Results for C[C@@H]1CN([C@H](C)CO)C(=O)c2cc(C#CCN(C)C)cnc2O[C@H]1CN(C)Cc1ccccc1 ?
C diff HTS: -1; T cruzi growth-1: -113; Pf Dd2 growth: -8

Results for C[C@@H]1CN([C@H](C)CO)S(=O)(=O)c2ccc(C#Cc3ccccc3)cc2O[C@@H]1CN(C)C(=O)Nc1ccccc1 ?
C diff HTS: -5; T cruzi growth-1: 44; Pf Dd2 growth: -6

What do the screens show for `C[C@@H]1CCCCO[C@H](CN(C)Cc2ccc3c(c2)OCO3)[C@@H](C)CN([C@@H](C)CO)C(=O)c2cc(NC(=O)CCC(F)(F)F)ccc2O1`?
C diff HTS: 6; T cruzi growth-1: 12; Pf Dd2 growth: -45

Results for CN(C)C(=O)c1cccc(-c2ccc3c(c2)[C@H]2[C@H](CCN2C(=O)c2ccccc2)[C@@H](CO)N3C)c1 ?
C diff HTS: 12; T cruzi growth-1: 102*; Pf Dd2 growth: -75; T cruzi growth-2: 100*; T cruzi growth-3: 72; 3T3 cytotox: 9; 3T3 cytotox 2: -5

Results for COc1ccccc1C#Cc1ccc([C@@H]2[C@@H](CO)N3CCCCN(C(=O)C4CCCC4)C[C@H]23)cc1 ?
C diff HTS: 18; T cruzi growth-1: 112*; Pf Dd2 growth: 3; T cruzi growth-2: 103*; T cruzi growth-3: 90; 3T3 cytotox: 30; 3T3 cytotox 2: 106*

How did CO[C@H]1CN(C)C(=O)c2ccc(NS(=O)(=O)c3ccccc3Cl)cc2OC[C@@H](C)NC[C@H]1C do in these assays?
C diff HTS: -1; T cruzi growth-1: -21; Pf Dd2 growth: 24

How did COc1ccc(CN(C)C[C@@H]2OCCCC[C@@H](C)Oc3ccc(NC(=O)Nc4cccc5ccccc45)cc3C(=O)N([C@H](C)CO)C[C@@H]2C)cc1 do in these assays?
C diff HTS: -12; T cruzi growth-1: 113; Pf Dd2 growth: 22

How did C[C@@H]1CN([C@H](C)CO)C(=O)c2cccc(NC(=O)C3CCCCC3)c2O[C@H]1CN(C)S(=O)(=O)c1ccccc1 do in these assays?
C diff HTS: 1; T cruzi growth-1: 28; Pf Dd2 growth: -33

What do the screens show for `N#C[C@@H]1[C@H](c2ccc(C3=CCCCC3)cc2)[C@H](CO)N1S(=O)(=O)c1cccc(F)c1`?
C diff HTS: 7; T cruzi growth-1: 103*; Pf Dd2 growth: 11; T cruzi growth-2: 102*; T cruzi growth-3: 43; 3T3 cytotox: 14; 3T3 cytotox 2: 79*

How did Cc1noc(C)c1NC(=O)N(C)C[C@H]1Oc2c(NS(=O)(=O)c3cn(C)cn3)cccc2C(=O)N([C@H](C)CO)C[C@H]1C do in these assays?
C diff HTS: -4; T cruzi growth-1: 80; Pf Dd2 growth: 4

What do the screens show for `C[C@@H](NC(=O)C[C@H]1CC[C@@H]2[C@H](COC[C@H](O)CN2Cc2cc(F)ccc2F)O1)c1ccccc1`?
C diff HTS: 2; T cruzi growth-1: -57; Pf Dd2 growth: -15

Results for O=C(Nc1ccccc1F)N1CCCCN2[C@H](CO)[C@@H](c3ccc(-c4cccnc4)cc3)[C@@H]2C1 ?
C diff HTS: -7; T cruzi growth-1: 55; Pf Dd2 growth: 7

What do the screens show for `OC[C@@H]1[C@H](c2ccc(C#CC3(O)CCCC3)cc2)[C@@H]2CN(Cc3cccnc3)CCCCN12`?
C diff HTS: 0; T cruzi growth-1: 101*; Pf Dd2 growth: -4; T cruzi growth-2: 107*; T cruzi growth-3: 91; 3T3 cytotox: 19; 3T3 cytotox 2: 23

Results for C[C@@H]1CCCCO[C@@H](CN(C)S(=O)(=O)c2ccc(Cl)cc2)[C@H](C)CN([C@H](C)CO)C(=O)c2cc(NC(=O)C3CCCCC3)ccc2O1 ?
C diff HTS: -6; T cruzi growth-1: 108*; Pf Dd2 growth: -86*; T cruzi growth-2: 111*; T cruzi growth-3: 113*; 3T3 cytotox: -6; 3T3 cytotox 2: -9

What do the screens show for `CO[C@@H]1CN(C)C(=O)c2cc(NS(=O)(=O)c3ccccc3)ccc2OC[C@@H](C)N(Cc2nccs2)C[C@@H]1C`?
T cruzi growth-1: 35; Pf Dd2 growth: -2

What do the screens show for `O=S(=O)(N[C@H]1CC[C@H](CCn2cc(-c3cccc(F)c3)nn2)O[C@H]1CO)c1ccc(Cl)cc1`?
T cruzi growth-1: 39; Pf Dd2 growth: 7

How did C/C=C/c1ccc([C@H]2[C@H](CO)N3CCCCN(S(=O)(=O)c4cccc(C)c4)C[C@@H]23)cc1 do in these assays?
C diff HTS: 7; T cruzi growth-1: 118*; Pf Dd2 growth: -10; T cruzi growth-2: 107*; T cruzi growth-3: 75; 3T3 cytotox: 27; 3T3 cytotox 2: 105*

What do the screens show for `O=C(C[C@@H]1CC[C@H](NC(=O)c2cccc(F)c2)[C@H](CO)O1)NCCN1CCCC1`?
T cruzi growth-1: -10; Pf Dd2 growth: 3

What do the screens show for `C[C@@H]1CCCCO[C@H](CN(C)Cc2ccccc2)[C@H](C)CN([C@H](C)CO)C(=O)c2cc(NC(=O)NC3CCCCC3)ccc2O1`?
C diff HTS: -8; T cruzi growth-1: 44; Pf Dd2 growth: -52

How did CCC(=O)N1CC[C@H]2[C@@H]1c1cc(-c3cccc(OC)c3)ccc1N(C)[C@H]2CO do in these assays?
C diff HTS: -7; T cruzi growth-1: 99*; Pf Dd2 growth: -1; T cruzi growth-2: 101*; T cruzi growth-3: 77; 3T3 cytotox: 11; 3T3 cytotox 2: -4

Results for Cc1noc(C)c1S(=O)(=O)Nc1ccc2c(c1)C(=O)N([C@@H](C)CO)C[C@@H](C)[C@@H](CN(C)C(=O)NC1CCCCC1)OCCCC[C@H](C)O2 ?
C diff HTS: 9; T cruzi growth-1: -22; Pf Dd2 growth: -26
